These results are taken from PubChem BioAssay (Tox21).

Assay [1] in a line: qHTS assay to identify small molecule antagonists of the glucocorticoid receptor (GR) signaling pathway - cell viability counter screen (AID 720693). Note: nearly all actives have a fitted effect of over 55% in size. In general terms: In qHTS, concentration-response curves come from the screen itself.
Assay [2] can be described thus: qHTS assay for identifying genotoxic compounds that show differential cytotoxicity against isogenic chicken DT40 cell lines with known DNA damage response pathways - wild type cell line (AID 743012). Note: nearly all actives have a fitted effect of over 60% in size. Note: potency is the fitted concentration of half-maximal effect. Put shortly: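 300 wt DT40 cells/well; cpd (DMSO) pintool-transferred after ~0.5 h at 37 C/5% CO2; 40 h incubation; CellTiter-Glo added, 30 min RT; luminescence read.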

A short description of assay [3]: qHTS assay for identifying genotoxic compounds that show differential cytotoxicity against isogenic chicken DT40 cell lines with known DNA damage response pathways - Rev3 mutant cell line (AID 743014). Note: nearly all actives have a fitted effect of over 55% in size. Note: potency is the fitted concentration of half-maximal effect.
Assay [4] in a line: qHTS assay for identifying genotoxic compounds that show differential cytotoxicity against isogenic chicken DT40 cell lines with known DNA damage response pathways - Rad54/Ku70 mutant cell line (AID 743015). Note: nearly all actives have a fitted effect of over 60% in size. Note: potency is the fitted concentration of half-maximal effect.
Assay [5] in a line: qHTS assay to identify small molecule antagonists of the androgen receptor (AR) signaling pathway - cell viability counter screen (AID 743033; note: nearly all actives have a fitted effect of over 45% in size).
Assay [6] in a line: qHTS assay to identify small molecule antagonists of the androgen receptor (AR) signaling pathway using the MDA cell line - cell viability counter screen (AID 743041; note: nearly all actives have a fitted effect of over 45% in size; note: potency is the fitted concentration of half-maximal effect). Put shortly: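 Compound exposure lasted 16 h at 37C in MDA-kb2 AR-luc cells stimulated with R1881. Protease-based CellTiter-Fluor reagent was applied for the final 30 min and fluorescence measured.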
In assay [7] the target is Androgen receptor (Homo sapiens) (UniProt P10275). The assay is described as follows: qHTS assay to identify small molecule antagonists of the androgen receptor (AR) signaling pathway (AID 743035; active = well fitted inhibition curve with a large enough effect in the signal ratio in the repeat runs, not every such curve was filed as active; the % refers to the signal ratio). Put shortly:
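In this cell-based reporter screen, compounds were tested in concentration series against R1881-activated HEK293 cells expressing beta-lactamase under UAS control; after 16 h at 37C, FRET substrate was added and fluorescence read 2 h later.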

Assay [8] shares this target. Kind of assay: qHTS assay to identify small molecule agonists of the androgen receptor (AR) signaling pathway using the MDA cell line (AID 743040; note: nearly all actives have a fitted effect of over 20% in size). Put shortly:
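Testing was done with the MDA-kb2 AR-luc line, a human breast carcinoma stably transfected with MMTV-luciferase containing AR and GR response elements. Cells were exposed 16 h at 37C before ONE-Glo luminescence detection.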

Assay [9] has the same target. Kind of assay: qHTS assay to identify small molecule antagonists of the androgen receptor (AR) signaling pathway using the MDA cell line (AID 743042; note: nearly all actives have a fitted effect of over 55% in size). In outline:
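MDA-kb2 breast carcinoma cells carrying MMTV-luciferase (AR/GR responsive) were co-treated with compounds and the agonist R1881 for 16 h at 37C. Inhibition read as ONE-Glo luminescence; CellTiter-Fluor fluorescence measured in parallel for cytotoxicity.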

Unmarked numbers belong to inactive results. Records with an inconclusive call do not appear. Where a structure was tested more than once in an assay, its records may differ in their call. Active and inactive are the calls of the source. Unless noted, calls come from the whole dose curve; as a rule, active = well fitted curve in the direction sought with a large enough effect in the repeat runs; inconclusive = weak or mixed curves; inactive = no such curve, though single readings can be large; an effect the other way counts as inactive or inconclusive.
% is set by controls: 0 for no effect and ±100 for the full control effect.

Androgen receptor (Homo sapiens), sequence (P10275 whole entry, looked up): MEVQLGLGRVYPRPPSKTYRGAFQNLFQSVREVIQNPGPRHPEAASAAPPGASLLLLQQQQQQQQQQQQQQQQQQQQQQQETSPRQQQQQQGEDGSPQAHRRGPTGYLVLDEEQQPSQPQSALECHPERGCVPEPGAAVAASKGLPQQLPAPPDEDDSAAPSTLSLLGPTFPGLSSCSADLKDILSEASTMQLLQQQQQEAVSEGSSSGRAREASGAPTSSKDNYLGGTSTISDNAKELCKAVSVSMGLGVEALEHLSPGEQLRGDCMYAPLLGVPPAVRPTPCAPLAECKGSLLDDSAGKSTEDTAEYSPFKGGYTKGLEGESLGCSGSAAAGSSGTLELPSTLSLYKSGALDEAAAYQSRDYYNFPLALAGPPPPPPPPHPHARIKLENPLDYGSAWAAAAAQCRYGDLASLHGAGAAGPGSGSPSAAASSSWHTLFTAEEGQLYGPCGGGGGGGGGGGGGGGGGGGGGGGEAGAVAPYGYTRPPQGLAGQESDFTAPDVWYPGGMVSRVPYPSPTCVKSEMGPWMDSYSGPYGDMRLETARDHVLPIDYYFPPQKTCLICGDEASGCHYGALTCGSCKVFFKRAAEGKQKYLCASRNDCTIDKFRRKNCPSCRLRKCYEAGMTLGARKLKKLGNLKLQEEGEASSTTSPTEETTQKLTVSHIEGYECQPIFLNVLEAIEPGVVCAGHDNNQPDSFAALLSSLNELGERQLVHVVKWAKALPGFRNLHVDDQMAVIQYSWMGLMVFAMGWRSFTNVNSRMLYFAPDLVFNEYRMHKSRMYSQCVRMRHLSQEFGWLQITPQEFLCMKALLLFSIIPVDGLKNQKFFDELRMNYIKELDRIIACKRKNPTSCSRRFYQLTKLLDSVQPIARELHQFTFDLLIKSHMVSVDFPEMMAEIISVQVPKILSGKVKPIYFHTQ

`Cc1c(Cl)cccc1Cl`: the compound was called inactive in [1] and in assay [5]. Also, the Potency result in assay [2], in assay [3], in assay [4] and in assay [6] was “inactive” throughout.
For `CCCCCCCCCOC(=O)CCCCC(=O)OCCCCCCC`, the result in assay [1] and in [5] was inactive. The Potency result in assay [2], in assay [3], in assay [4] and in [6] was “inactive” each time.
In the case of `CC1(C)Oc2ccc(C#N)cc2[C@@H](N2CCCC2=O)[C@@H]1O`, the result in assay [1] and in [5] was inactive. Moreover, the Potency result in assay [2], in assay [3], in assay [4] and in [6] was “inactive” throughout.
`N#Cc1cscn1`: the compound was classed as inactive in assay [1] and in assay [5]. The Potency entry in assay [2], in assay [3], in assay [4] and in assay [6] was “inactive” throughout.
For `C=C(C)C1CC=C(C)C(=O)C1` (stereo unspecified), the call in assay [1] and in assay [5] was inactive. In addition, the Potency entry in assay [2], in [3], in [4] and in [6] was “inactive” throughout.
As for `O=Cc1cc2ccccc2o1`, the call in assay [1] and in assay [5] was inactive. Moreover, the Potency result in [2], in assay [3], in assay [4] and in assay [6] was “inactive” in each case.
As for `Cc1ccc2c(c1)C(=O)c1ccccc1C2=O`, the outcome in [1] and in assay [5] was inactive. The Potency in [2] is 48.4 µM (active); in assay [3] it was 54.3 µM (active); in assay [4] it was 60.9 µM (active). In addition, the Potency entry in assay [6] was “inactive”.
As for `CC(C)Cn1cnc2c1c(=O)n(C)c(=O)n2C`, the outcome in [1] and in assay [5] was inactive. The Potency entry in assay [2], in assay [3], in assay [4] and in assay [6] was “inactive” each time.
In the case of `CCCCOC(=O)C(C)O` (stereo unspecified), the outcome in [1] and in [5] was inactive. In addition, the Potency result in assay [2], in [3], in assay [4] and in assay [6] was “inactive” each time.
For the compound `O=C1CCC(=O)N1Cl`, the result in assay [1] and in assay [5] was inactive. Besides, the Potency entry in assay [2], in assay [3], in [4] and in assay [6] was “inactive” in each case.
For the compound `CC(O)CC(C)O` (stereo unspecified), the compound was classed as inactive in assay [1] and in [5]. In addition, the Potency result in assay [2], in assay [3], in assay [4] and in assay [6] was “inactive” each time.
As for `COc1c2occc2c(OC)c2c(=O)cc(C)oc12`, the outcome in assay [1] and in assay [5] was inactive. Besides, the Potency entry in assay [2], in assay [3], in [4] and in [6] was “inactive” throughout.
For the compound `Cn1c(=O)c2c(ncn2CCO)n(C)c1=O`, the result in [1] and in assay [5] was inactive. For the same compound, the Potency result in assay [2], in assay [3], in assay [4] and in assay [6] was “inactive” each time.
As to `C=CC(=O)CCCCC`, the call in [1] and in assay [5] was inactive. Further, the Potency entry in [2], in [3], in [4] and in assay [6] was “inactive” each time.
`Fc1ccccc1`: the outcome in assay [1] was inactive. Further, the Potency entry in assay [2], in [3], in assay [4] and in [6] was “inactive” each time.
With `CC(=O)C(C)O` (stereo unspecified), the outcome in [1] and in assay [5] was inactive. The Potency entry in assay [2], in [3], in [4] and in assay [6] was “inactive” each time.
As for `C[C@@H](O)C(=O)O`, the outcome in assay [1] was inactive. For the same compound, the Potency entry in assay [2], in assay [3], in assay [4] and in [6] was “inactive” each time.
Turning to `O=C1CCCCO1`, the call in assay [1] and in assay [5] was inactive. Also, the Potency result in assay [2], in assay [3], in assay [4] and in assay [6] was “inactive” in each case.
As to `CC1=C(C(=O)O)N2C(=O)[C@@H](NC(=O)[C@H](N)c3ccccc3)[C@H]2SC1`, the call in [1] and in assay [5] was inactive. The Potency result in assay [2], in [3], in assay [4] and in [6] was “inactive” each time.
With `CN(C)CCOC(=O)C(c1ccccc1)C1(O)CCCC1` (stereo unspecified), in assay [1], the call was inactive. Moreover, the Potency entry in [2], in assay [3], in [4] and in assay [6] was “inactive” in each case.
Turning to `O=S(=O)(O)c1ccc2c(N=Nc3ccc(S(=O)(=O)O)c4ccccc34)c(O)c(S(=O)(=O)O)cc2c1`, the call in assay [1] and in [5] was inactive. Moreover, the Potency entry in assay [2] and in assay [3] was “inactive” in each case. The activity change, negative = cytotoxicity in assay [4] was 0.0993% [at 8.55 µM]. The Potency in assay [6] is 22.1 µM (active). Besides, in assay [6], the viability change, negative = cytotoxic is -3.01% [at 8.47 µM].
With `Cc1c(NC(=O)c2cccnc2)c(=O)n(-c2ccccc2)n1C`, in assay [1], the compound was called inactive. In addition, the Potency result in assay [2], in assay [3], in assay [4] and in [6] was “inactive” each time.
Regarding `CC1c2ccccc2CN1NC(=O)c1ccc(Cl)c(S(N)(=O)=O)c1` (stereo unspecified), the result in [1] and in assay [5] was inactive. The Potency result in [2], in assay [3], in assay [4] and in [6] was “inactive” each time.
Take `O=C(O)[C@H](O)c1ccccc1`: the call in [1] and in assay [5] was inactive. Besides, the Potency entry in assay [2], in assay [3], in assay [4] and in assay [6] was “inactive” throughout.
Regarding `C=CCCCCCCCC`, the outcome in assay [1] and in assay [5] was inactive. Moreover, the Potency result in assay [2], in [3], in assay [4] and in assay [6] was “inactive” each time.
Regarding `CCOc1cccc(N)c1`, in [1], the compound was classed as inactive. The Potency entry in assay [2], in assay [3], in assay [4] and in assay [6] was “inactive” each time.
Take `CC1=NN(c2ccc(S(=O)(=O)O)cc2)C(=O)C1`: in [1], the compound was called inactive. Moreover, the Potency entry in assay [2], in assay [3], in assay [4] and in [6] was “inactive” throughout.
In the case of `CCO`, the call in assay [1], in [7] and in assay [9] was inactive. For the same compound, the Potency result in [2], in assay [3], in assay [4], in [8] and in assay [6] was “inactive” each time.
With `O=C=NCC1CCCC(CN=C=O)C1` (stereo unspecified), in assay [1], the outcome was inactive. The Potency entry in assay [2], in assay [3], in [4] and in [6] was “inactive” each time.
Turning to `CCCC(=O)Nc1ccc(OCC(O)CNC(C)C)c(C(C)=O)c1` (stereo unspecified), the call in [1] and in assay [5] was inactive. The Potency result in assay [2], in [3], in [4] and in assay [6] was “inactive” throughout.
In the case of `CSc1cnccn1`, in assay [1], the result was inactive. Also, the Potency result in [2], in [3], in assay [4] and in assay [6] was “inactive” throughout.
As for `C=CC(=O)OCC1CCCO1` (stereo unspecified), the compound was called inactive in [1]. Further, the Potency result in assay [2], in assay [3], in assay [4] and in assay [6] was “inactive” in each case.
